This is part of a sample that, as a whole, favours compounds with a hit. Of some 79,000 tested, about 15% had one in any assay. Active and inactive are the calls of the source. No stated cut-off is given here; in the data, active means growth inhibition above about 70%; inactive means the rest.
Assays:
[1] = NCI Yeast Anticancer Drug Screen. Data for the rad52 strain (AID 147);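 further: 0% = growth of vehicle-treated control cultures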; details: S. cerevisiae rad52 mutant growth inhibition, active compounds read high
Outline: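 Genetically altered yeast (DNA damage repair defect) treated with compound; inhibition calculated relative to vehicle.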

[2] = NCI Yeast Anticancer Drug Screen. Data for the wt1 strain (AID 149);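 further: 0% = growth of vehicle-treated wt1 cultures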; details: S. cerevisiae wt1 strain (SPY 50644) growth inhibition, active compounds read high
Outline: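 Measured: growth of wt1 yeast under compound versus vehicle treatment, reported as inhibition.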

[3] = NCI Yeast Anticancer Drug Screen. Data for the rad50EPP+ strain (AID 151);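 further: 0% = growth of vehicle-treated control cultures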; details: S. cerevisiae rad50 mutant strain, active compounds read high
Outline: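 Strain rad50EPP+; compound exposure; % growth inhibition vs vehicle.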

[4] = NCI Yeast Anticancer Drug Screen. Data for the mgt1 strain (AID 153); details: S. cerevisiae mgt1 mutant growth inhibition, active compounds read high
Outline: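 Read-out: yeast growth inhibition vs vehicle control. Strain mgt1, drawn from a panel altered in DNA damage repair or cell cycle control.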

[5] = NCI Yeast Anticancer Drug Screen. Data for the rad50 strain (AID 155);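 further: 0% = growth of vehicle-only cultures of the same strain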; details: S. cerevisiae rad50 strain growth inhibition, active compounds read high
Outline: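 Growth of the mutant yeast was measured after compound exposure and referenced to vehicle-treated cultures.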

[6] = NCI Yeast Anticancer Drug Screen. Data for the mec2-1 strain (AID 157); details: S. cerevisiae mec2-1 strain, active compounds read high
Outline: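 Cells of the genetically defined mec2-1 yeast strain are incubated with test compound. Inhibition of growth is calculated against vehicle-treated controls.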

[7] = NCI Yeast Anticancer Drug Screen. Data for the rad14 strain (AID 159);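 further: 0% = growth of vehicle-treated control cultures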; details: S. cerevisiae rad14 strain growth inhibition, active compounds read high
Outline: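 Here, inhibition of yeast growth was measured after compound exposure, using a strain with a genetic defect in DNA damage repair and vehicle-treated cultures as the reference.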

[8] = NCI Yeast Anticancer Drug Screen. Data for the sgs1 mgt1 strain (AID 161);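 further: 0% = growth of cultures given vehicle only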; details: S. cerevisiae sgs1 mgt1 strain, active compounds read high
Outline: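 Genetically altered yeast, compound exposure, growth inhibition relative to vehicle.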

[9] = NCI Yeast Anticancer Drug Screen. Data for the CLN2oe strain (AID 163);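 further: 0% = growth of vehicle-only control cultures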; details: S. cerevisiae CLN2oe strain, active compounds read high
Outline: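 Strain altered in cell-cycle control, incubated with compound; growth compared to solvent-treated controls.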

[10] = NCI Yeast Anticancer Drug Screen. Data for the cln2 rad14 strain (AID 165);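 further: 0% = growth equal to vehicle treated cultures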; details: S. cerevisiae cln2 rad14 strain, active compounds read high
Outline: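 The screen exposed genetically defined yeast (cln2 rad14) to test compounds and scored growth inhibition relative to vehicle-treated controls.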

[11] = NCI Yeast Anticancer Drug Screen. Data for the bub3 strain (AID 167); details: S. cerevisiae bub3 mutant strain, active compounds read high
Outline: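 Whole-cell yeast assay. The mutant strain was incubated with compounds, and growth inhibition was determined by comparison with vehicle-treated cells.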

[12] = NCI Yeast Anticancer Drug Screen. Data for the wt2 strain (AID 169);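 further: 0% = growth of vehicle-treated yeast cultures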; details: S. cerevisiae wt2 strain growth inhibition, active compounds read high
Outline: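 Steps: yeast strain treated with compound; growth recorded; inhibition calculated relative to cultures given vehicle alone.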

[13] = NCI Yeast Anticancer Drug Screen. Data for the mlh1 strain (AID 171);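 further: 0% = growth of vehicle-treated control cultures of the same strain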; details: S. cerevisiae mlh1 strain growth inhibition, active compounds read high
Outline: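 Yeast screen: mutant strain plus compound, growth scored against vehicle control wells.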

[14] = NCI Yeast Anticancer Drug Screen. Data for the sgs1 strain (AID 173);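 further: 0% = growth of vehicle-only control cultures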; details: S. cerevisiae sgs1 mutant, active compounds read high
Outline: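 Inhibition of yeast growth served as the measure. The mutant strain was treated with each compound, and growth was normalised to cultures receiving vehicle alone.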

[15] = NCI Yeast Anticancer Drug Screen. Data for the mlh1 rad18 strain (AID 175); details: S. cerevisiae mlh1 rad18 strain growth inhibition, active compounds read high
Outline: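 Compound-treated yeast growth, normalised to vehicle controls. Strain bears defined DNA repair mutations.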

[16] = NCI Yeast Anticancer Drug Screen. Data for the rad18 strain (AID 177); details: S. cerevisiae rad18 mutant growth inhibition, active compounds read high
Outline: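 Inhibition values reflect reduced yeast growth compared with vehicle-treated controls, using a strain engineered with a DNA damage repair defect.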

[17] = at 5.0 µM (retest, dose inferred, filed as 0.5)
[18] = at 50.0 µM (retest, dose inferred, filed as 5.0)

Measured: growth inhibition

CC(=O)[C@]1(O)Cc2c(O)c3c(c(O)c2[C@@H](OC2CC(N)C(O)C(C)O2)C1)C(=O)c1c(OCc2ccccc2)cccc1C3=O (stereo not given in full)
inactive: [1]; at 1.2 µM 21% | [1]; at 3.7 µM 40% | [1]; at 11.0 µM 59% | [2]; at 1.2 µM -9% | [2]; at 3.7 µM -4% | [2]; at 11.0 µM 5% | [2]; at 33.0 µM -4% | [2]; at 100.0 µM 7% | [3]; at 1.2 µM 18% | [3]; at 3.7 µM 21% | [3]; at 11.0 µM 28% | [3]; at 33.0 µM 46% | [3]; at 100.0 µM 65% | [4]; at 1.2 µM -2% | [4]; at 3.7 µM 8% | [4]; at 11.0 µM 5% | [4]; at 33.0 µM 14% | [4]; at 100.0 µM 43% | [5]; at 1.2 µM 14% | [5]; at 3.7 µM 24% | [5]; [17] 9% | [5]; at 11.0 µM 44% | [6]; at 1.2 µM 4% | [6]; at 3.7 µM -10% | [6]; [17] -9% | [6]; at 11.0 µM -1% | [6]; at 33.0 µM 2% | [6]; [18] 24% | [6]; at 50.0 µM 12.4% | [6]; at 100.0 µM 28% | [7]; at 1.2 µM 7% | [7]; at 3.7 µM 18% | [7]; at 11.0 µM 18% | [7]; at 33.0 µM 27% | [7]; at 100.0 µM 51% | [8]; [17] 11% | [8]; [18] 46% | [8]; at 50.0 µM 9.95% | [9]; at 1.2 µM 5% | [9]; at 3.7 µM 16% | [9]; at 11.0 µM 27% | [9]; at 33.0 µM 30% | [9]; at 100.0 µM 31% | [10]; [17] 4% | [10]; [18] 35% | [10]; at 50.0 µM -1.65% | [11]; at 1.2 µM -2% | [11]; at 3.7 µM 1% | [11]; [17] 10% | [11]; at 11.0 µM 5% | [11]; at 33.0 µM 18% | [11]; [18] 36% | [11]; at 50.0 µM 17.4% | [11]; at 100.0 µM 33% | [12]; at 1.2 µM -69% | [12]; at 3.7 µM -65% | [12]; at 11.0 µM -53% | [12]; at 33.0 µM -16% | [13]; at 1.2 µM -2% | [13]; at 3.7 µM -1% | [13]; at 11.0 µM 6% | [13]; at 33.0 µM 23% | [13]; at 100.0 µM 61% | [14]; at 1.2 µM 8% | [14]; at 3.7 µM 4% | [14]; at 11.0 µM 22% | [14]; at 33.0 µM 19% | [14]; at 100.0 µM 53% | [15]; [17] -4% | [15]; [18] 46% | [16]; at 1.2 µM 2% | [16]; at 3.7 µM 7% | [16]; at 11.0 µM 9% | [16]; at 33.0 µM 20% | [16]; at 100.0 µM 55%
active: [1]; at 33.0 µM 79% | [1]; at 100.0 µM 94% | [5]; at 33.0 µM 71% | [5]; [18] 83% | [5]; at 50.0 µM 72.8% | [5]; at 100.0 µM 92% | [12]; at 100.0 µM 92%

CN(C)CCNc1cccc2sc3ccc(O)cc3c(=O)c12
active: [5]; [18] 90% | [5]; at 50.0 µM 87.8%
inactive: [1]; at 1.2 µM 0% | [1]; at 3.7 µM 1% | [1]; at 11.0 µM 10% | [1]; at 33.0 µM 20% | [1]; at 100.0 µM 43% | [2]; at 1.2 µM 1% | [2]; at 3.7 µM 6% | [2]; at 11.0 µM 3% | [2]; at 33.0 µM 4% | [2]; at 100.0 µM 6% | [3]; at 1.2 µM 2% | [3]; at 3.7 µM 11% | [3]; at 11.0 µM 15% | [3]; at 33.0 µM 26% | [3]; at 100.0 µM 33% | [4]; at 1.2 µM -1% | [4]; at 3.7 µM -5% | [4]; at 11.0 µM -3% | [4]; at 33.0 µM 0% | [4]; at 100.0 µM 6% | [5]; at 1.2 µM 4% | [5]; at 3.7 µM 6% | [5]; [17] 14% | [5]; at 11.0 µM 11% | [5]; at 33.0 µM 31% | [5]; at 100.0 µM 47% | [6]; at 1.2 µM 4% | [6]; at 3.7 µM 5% | [6]; [17] -1% | [6]; at 11.0 µM 8% | [6]; at 33.0 µM 9% | [6]; [18] 17% | [6]; at 50.0 µM 18.5% | [6]; at 100.0 µM 7% | [7]; at 1.2 µM -1% | [7]; at 3.7 µM 1% | [7]; at 11.0 µM 5% | [7]; at 33.0 µM 12% | [7]; at 100.0 µM 19% | [8]; [17] 1% | [8]; [18] 7% | [8]; at 50.0 µM 48.1% | [9]; at 1.2 µM -6% | [9]; at 3.7 µM -11% | [9]; at 11.0 µM -8% | [9]; at 33.0 µM -5% | [9]; at 100.0 µM 4% | [10]; [17] 3% | [10]; [18] 26% | [10]; at 50.0 µM 45.5% | [11]; at 1.2 µM 2% | [11]; at 3.7 µM -4% | [11]; [17] 1% | [11]; at 11.0 µM -1% | [11]; at 33.0 µM -2% | [11]; [18] 8% | [11]; at 50.0 µM 36.2% | [11]; at 100.0 µM -4% | [13]; at 1.2 µM 1% | [13]; at 3.7 µM 3% | [13]; at 11.0 µM 4% | [13]; at 33.0 µM 4% | [13]; at 100.0 µM 8% | [14]; at 1.2 µM -1% | [14]; at 3.7 µM -1% | [14]; at 11.0 µM 2% | [14]; at 33.0 µM 3% | [14]; at 100.0 µM 3% | [15]; [17] -3% | [15]; [18] 44% | [15]; at 50.0 µM 66.5% | [16]; at 1.2 µM -2% | [16]; at 3.7 µM -2% | [16]; at 11.0 µM -1% | [16]; at 33.0 µM 1% | [16]; at 100.0 µM 5%
